PrPC surface inh – inhibitors of human cell surface prion protein PrPC; P04156; TR-FRET read-out; inhibition, % at 13.8 µM; 370,000 tested, 0.43% active; AID 720596; in the data active means inhibition above about 24%; further: 0% = median of the test wells and 100% = reference compound wells
BJeLR viability – kills HRASV12-expressing BJeLR cells | BJeLR (HRASV12) viability, CellTiter-Glo ATP luminescence, 48 h | inhibition, % (concentration not given with the values) | 300,000 tested, 0.17% active | AID 1554; in the data active means inhibition above about 50%
RecA intein inh – inhibitors of M. tuberculosis RecA intein splicing. P9WHJ3. inhibition, % (test concentration not listed). 290,000 tested, 0.75% active. cell-free RecA intein splicing, fluorescence; in the data active means inhibition above about 30%;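 further: 0% = vehicle wells and 100% = reference inhibitor control wells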
SARS 3CLpro inh – SARS-CoV 3CLpro protease inhibition; P0C6X7; recombinant SARS-CoV 3CLpro, quenched FRET peptide cleavage; inhibition, % at 6 µM; 290,000 tested, 0.14% active; AID 1706; in the data active means inhibition above about 12%
Mtb hypoxia rep – Mtb hypoxia fluorescent reporter inhibition; fluorescence inhibition, % (test concentration not listed); AID 1159583; 300,000 tested, 0.1% active; M. tuberculosis hypoxia-regulated fluorescent reporter, fluorescence; in the data active means fluorescence inhibition mostly above about 23%, no sharp cut-off; inactive means mostly below about 17%
PrP 5UTR inh – inhibition of PrP 5' UTR reporter expression; cell-based PrP 5' UTR mRNA reporter, plate reader; inhibition, % (concentration not given with the values); 340,000 tested, 0.35% active; AID 488862; in the data active means inhibition above about 52%; further: 0 = median of the neutral control wells
* marks the source's active call; other numbers are inactive results; nt = not tested or not shown. The list is not random: actives were taken first. Their share in the collection is about 1.4%.

SMILES	PrPC surface inh	BJeLR viability	RecA intein inh	SARS 3CLpro inh	Mtb hypoxia rep	PrP 5UTR inh
Cc1ccsc1/C=C1/SC(N2CCOCC2)=NC1=O	nt	11	1	2	48*	nt
CC=CC(=O)OCC(=O)Nc1nc2ccc(C)cc2s1	nt	nt	nt	nt	-2	nt
COc1ccc(NC(=O)c2cccc(N3C(=O)C4C5C=CC(C5)C4C3=O)c2)cc1Cl (stereo not given)	-2	7	94*	6	nt	-18
O=c1c2ccccc2nc2n1CCS2(=O)=O	-3	17	39*	3	nt	-6
COc1ccc(/C=N/NC(=O)c2nn(-c3ccccc3)c(=O)c3c(N)scc23)cc1	-33	4	68*	1	nt	-2
COc1cc(/C=C2\C(=O)N(c3cccc(C(=O)O)c3)N=C2C)ccc1OCc1ccccc1	5	nt	nt	nt	nt	nt
O=[N+]([O-])c1cc(-c2ccc(C=Nn3cnnc3)o2)cc([N+](=O)[O-])c1	nt	nt	nt	nt	43*	nt
COc1ccc(CN2CCC(=O)N(C(CO)c3ccccc3)CC2)cc1 (stereo not given)	nt	nt	nt	nt	9	nt
O=C(CSc1ncnc2c1nnn2Cc1ccccc1F)N1CCN(c2ccccc2)CC1	6	5	43*	-4	3	-13
Cc1cc(C)[n+]2[nH]c(N)c(N=Nc3ccccc3)c2n1	-12	3	1	-5	50*	-14
Cn1c2c(c(=O)n(C)c1=O)[C@@]1(C(=O)Nc3ccccc31)C(C#N)=C(N)O2	0	4	34*	-2	5	-16
CCOC(=O)c1[nH]c2ccccc2c1NC(C)=O	-4	-5	1	nt	0	-7
CCc1ccc(C(=O)/C=C/c2ccc([N+](=O)[O-])o2)cc1	4	59*	5	-10	nt	-6
CCOC(=O)C1C2COc3cc(OC)ccc3C2N2C(=O)N(c3ccc(Cl)cc3)C(=O)[C@@]12C (stereo not given in full)	nt	nt	nt	nt	5	nt
CCCCC#Cc1ccccc1COC[B-](F)(F)F	29*	nt	nt	nt	nt	nt
Cc1cccc(OCC(=O)Nc2ccc(C(=O)NCc3cccnc3)cc2)c1	nt	55*	1	2	nt	nt
CCOC(=O)c1c(C)nc2c(c1-c1ccccc1)C(=O)c1ccccc1-2	-2	1	-5	-1	12	5
COc1ccc(-n2nc(C(=O)NCC(=O)NC3CCCC(C)C3C)c3ccccc3c2=O)c(OC)c1 (stereo not given)	-5	-6	1	-1	35*	-23
NC(=O)CC(NC(=O)Cc1cccc2ccccc12)c1ccc(NCc2ccccc2)c([N+](=O)[O-])c1 (stereo not given)	-12	-3	1	nt	nt	-25
Cc1ccc(NC(=S)/C(=C(\[O-])c2ccc(F)cc2)[n+]2ccccc2)cc1	1	6	30*	3	-1	-22
Nc1ncn([C@@H]2O[C@H](CO)[C@@H](O)[C@H]2O)c(=O)n1	42*	7	-3	nt	nt	15
CCc1c(C)nc2ccc(Br)cc2c1SCCC#N	47*	-1	2	-5	16	-17
CCOC(=O)N1CCN(C(=O)c2ccc3nc(-c4ccccc4)c(-c4ccccc4)nc3c2)CC1	-6	-4	-1	4	5	-16
COC(=O)C1=C(c2ccc(OC)c(OC)c2)CC2CCC1N2C(=O)NCCOc1ccccc1Cl (stereo not given)	nt	nt	nt	nt	2	nt
CN(C)c1ccc(C=Cc2cc[n+](C)c3ccccc23)cc1	nt	nt	nt	nt	21	nt
SMILES	PrPC surface inh	BJeLR viability	RecA intein inh	SARS 3CLpro inh	Mtb hypoxia rep	PrP 5UTR inh
COC(=O)c1ccc(-n2c(C)nc3ccccc3c2=O)cc1	0	1	3	9	nt	-27
C=C1CSc2nc(=O)c3c4c(sc3n21)CCC4	3	0	nt	nt	43*	-7
O=C(CCCN1C(=O)/C(=C\c2cccs2)SC1=S)Nc1ccc(C(=O)O)cc1	-13	5	14	2	6	-9
O=C(N/N=C/c1cc2c3c(c1O)CCCN3CCC2)c1ccccc1O	-6	53*	5	3	nt	33
O=C(CNC(=O)c1ccc2c(c1)OCCO2)NN=Cc1ccc(O)cc1O	nt	nt	nt	nt	0	nt
CC1=NNC(=O)/C1=C\c1cn(-c2ccccc2)nc1-c1ccc(Cl)cc1	-3	36	90*	-4	2	-23
O=c1ccn(C2OC(COS(=O)(=O)O)C(O)C2O)c(=O)[nH]1 (stereo not given)	nt	nt	nt	nt	20	nt
